# Calls of active or inactive are those of the source. Rule for the calls: active = hit-call score of the fitted dose curve at least 0.9, where 1 is the maximum; inactive = score below 0.9.
# Key:
# [1] = molecular target: Bile acid receptor (Homo sapiens) (UniProt Q96RI1); assay: ATG_IR1_CIS: Attagene CIS-FACTORIAL HepG2 Assay for human Nuclear Receptor Subfamily 1 Group H Member 4 (NR1H4), IR1 submotif (AID 2282946); conditions: IR1 reporter transcription, actives raise or lower the signal
# How it was run: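 Transient MRTU transfection, HepG2; 24 h dosing; RNA → RT-PCR → 6-FAM primer extension → HpaI digest → capillary electrophoresis fluorescence. Gain/loss of signal fitted relative to DMSO.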
# [2] = ATG_ISRE_CIS: Attagene CIS-FACTORIAL HepG2 Assay for human Interferon Regulatory Factor 1 (IRF1) binding to an Interferon-Stimulated Response Element (ISRE) (AID 2282948); conditions: HepG2 ISRE cis-reporter (Attagene), mRNA transcription readout; actives raise or lower the signal
# How it was run: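 HepG2 cells transiently transfected with multiplexed cis-promoter reporter units; after 24 h compound exposure, reporter mRNA quantified by RT-PCR, FAM labelling, HpaI digestion and capillary electrophoresis. Bidirectional fit versus DMSO baseline.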
# [3] = ATG_M_32_CIS: Attagene CIS-FACTORIAL HepG2 Assay for M32 Transcription Factor (Internal Marker) (AID 2282949); conditions: HepG2 Attagene cis-factorial M32 reporter, mRNA; actives raise or lower the signal;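 note: background control marker of the multiplexed CIS panel rather than a real target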
# How it was run: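 Following 24 h chemical exposure of HepG2 cells transiently expressing cis-promoter reporter constructs, reporter transcript levels were determined by RT-PCR with fluorescent labelling and capillary electrophoresis, then fitted bidirectionally against DMSO.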
# [4] = ATG_M_06_CIS: Attagene CIS-FACTORIAL HepG2 Assay for M06 Transcription Factor (Internal Marker) (AID 2282950); conditions: HepG2 Attagene CIS-FACTORIAL M06 internal marker reporter; actives raise or lower the signal
# How it was run: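 Measured 24 h post-dosing in transiently transfected HepG2 cells, this internal-marker endpoint reports reporter mRNA via RT-PCR with fluorescent primer extension and capillary electrophoresis. DMSO served as negative control and baseline for bidirectional fitting.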
# [5] = molecular target: Hypoxia-inducible factor 1-alpha (Homo sapiens) (UniProt Q16665); assay: ATG_HIF1a_CIS: Attagene CIS-FACTORIAL HepG2 Assay for human Hypoxia Inducible Factor 1 (HIF1A) (AID 2282951); conditions: HepG2 Attagene cis-factorial HIF1a reporter transcription; actives raise or lower the signal
# How it was run: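 Fluorescence intensity of capillary-separated, 6-FAM-labelled reporter amplicons gives mRNA induction in HepG2 cells carrying transfected cis-promoter reporter units; cells exposed 24 h, responses fitted up or down from DMSO.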
# [6] = molecular target: Hepatocyte nuclear factor 6 (Homo sapiens) (UniProt Q9UBC0); assay: ATG_HNF6_CIS: Attagene CIS-FACTORIAL HepG2 Assay for human Hepatocyte Nuclear Factor 6 (HNF6) (AID 2282952); conditions: HepG2 Attagene cis-factorial HNF6 reporter transcription; actives raise or lower the signal
# How it was run: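 Reporter mRNA induction or loss in HepG2 after 24 h exposure; transient cis-MRTU transfection; fragments quantified by capillary electrophoresis; bidirectional analysis, DMSO as negative control.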
# [7] = molecular target: Heat shock factor protein 1 (Homo sapiens) (UniProt Q00613); assay: ATG_HSE_CIS: Attagene CIS-FACTORIAL HepG2 Assay for human Heat Shock Transcription Factor 1 (HSE) (AID 2282953); conditions: HepG2 HSE cis-reporter, Attagene RNA transcription; actives raise or lower the signal
# How it was run: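 Reporter mRNA induction in HepG2 is measured 24 h after dosing, using transiently transfected multiplexed cis-regulated reporter units. Signal comes from capillary electrophoresis of labelled RT-PCR products, with DMSO as negative control.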
# [8] = ATG_MRE_CIS: Attagene CIS-FACTORIAL HepG2 Assay for human Metal Responsive Element (MRE) (AID 2282954); conditions: HepG2 MRE cis-reporter transcription, Attagene multiplex; actives raise or lower the signal
# How it was run: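 HepG2 cells transiently transfected with multiple cis-element reporter units measure endogenous MTF1-driven transcription. After 24 h compound exposure, reporter mRNA is quantified by RT-PCR with 6-FAM labelling, HpaI digestion and capillary electrophoresis; bidirectional fits versus DMSO.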
# [9] = ATG_PBREM_CIS: Attagene CIS-FACTORIAL HepG2 Assay for human Phenobarbital-responsive Enhancer Module (PBREM) (AID 2282955); conditions: HepG2 PBREM cis-reporter, Attagene multiplexed transcription; actives raise or lower the signal
# How it was run: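 Cells were transfected with cis-element reporter units and treated for 24 h, after which RNA was extracted and reporter transcripts measured by RT-PCR and capillary electrophoresis.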
# Chain of Hypoxia-inducible factor 1-alpha (Homo sapiens) (Q16665 whole entry, looked up): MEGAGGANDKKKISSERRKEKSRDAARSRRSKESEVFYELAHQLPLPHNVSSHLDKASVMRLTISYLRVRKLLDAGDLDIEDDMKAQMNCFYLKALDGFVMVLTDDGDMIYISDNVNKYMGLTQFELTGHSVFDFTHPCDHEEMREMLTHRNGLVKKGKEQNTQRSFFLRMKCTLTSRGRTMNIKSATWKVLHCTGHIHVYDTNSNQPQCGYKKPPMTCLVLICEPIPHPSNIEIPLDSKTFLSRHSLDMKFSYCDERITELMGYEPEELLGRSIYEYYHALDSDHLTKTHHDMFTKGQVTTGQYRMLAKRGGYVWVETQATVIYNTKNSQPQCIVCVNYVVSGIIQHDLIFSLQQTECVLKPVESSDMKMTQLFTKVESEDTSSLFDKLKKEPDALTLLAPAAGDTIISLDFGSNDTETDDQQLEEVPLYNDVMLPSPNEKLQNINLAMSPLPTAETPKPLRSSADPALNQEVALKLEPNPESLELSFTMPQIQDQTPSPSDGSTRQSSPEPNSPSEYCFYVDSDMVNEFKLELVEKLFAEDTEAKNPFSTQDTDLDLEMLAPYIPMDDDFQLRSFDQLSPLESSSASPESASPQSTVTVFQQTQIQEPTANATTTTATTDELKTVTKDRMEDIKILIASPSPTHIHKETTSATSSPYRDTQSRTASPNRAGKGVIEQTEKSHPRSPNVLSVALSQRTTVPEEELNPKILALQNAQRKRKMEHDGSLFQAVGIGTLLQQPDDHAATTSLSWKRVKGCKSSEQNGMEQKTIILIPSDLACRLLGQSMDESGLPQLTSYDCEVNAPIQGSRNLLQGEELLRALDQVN
# Chain of Hepatocyte nuclear factor 6 (Homo sapiens) (Q9UBC0 whole entry, looked up, the tested form may be a part): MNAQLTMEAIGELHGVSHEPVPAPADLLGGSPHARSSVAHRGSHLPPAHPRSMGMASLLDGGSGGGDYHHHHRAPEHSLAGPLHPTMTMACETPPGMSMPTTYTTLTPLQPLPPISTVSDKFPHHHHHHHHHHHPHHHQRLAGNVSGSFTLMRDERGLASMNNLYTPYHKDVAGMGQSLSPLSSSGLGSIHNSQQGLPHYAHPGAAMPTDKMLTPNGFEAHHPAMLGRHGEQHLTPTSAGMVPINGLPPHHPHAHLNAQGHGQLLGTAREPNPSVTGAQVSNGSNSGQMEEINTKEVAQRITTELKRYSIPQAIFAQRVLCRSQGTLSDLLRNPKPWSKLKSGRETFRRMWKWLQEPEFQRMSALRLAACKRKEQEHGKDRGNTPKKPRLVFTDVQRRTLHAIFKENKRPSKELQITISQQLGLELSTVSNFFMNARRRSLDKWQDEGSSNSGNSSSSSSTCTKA
# Chain of Heat shock factor protein 1 (Homo sapiens) (Q00613 whole entry, looked up): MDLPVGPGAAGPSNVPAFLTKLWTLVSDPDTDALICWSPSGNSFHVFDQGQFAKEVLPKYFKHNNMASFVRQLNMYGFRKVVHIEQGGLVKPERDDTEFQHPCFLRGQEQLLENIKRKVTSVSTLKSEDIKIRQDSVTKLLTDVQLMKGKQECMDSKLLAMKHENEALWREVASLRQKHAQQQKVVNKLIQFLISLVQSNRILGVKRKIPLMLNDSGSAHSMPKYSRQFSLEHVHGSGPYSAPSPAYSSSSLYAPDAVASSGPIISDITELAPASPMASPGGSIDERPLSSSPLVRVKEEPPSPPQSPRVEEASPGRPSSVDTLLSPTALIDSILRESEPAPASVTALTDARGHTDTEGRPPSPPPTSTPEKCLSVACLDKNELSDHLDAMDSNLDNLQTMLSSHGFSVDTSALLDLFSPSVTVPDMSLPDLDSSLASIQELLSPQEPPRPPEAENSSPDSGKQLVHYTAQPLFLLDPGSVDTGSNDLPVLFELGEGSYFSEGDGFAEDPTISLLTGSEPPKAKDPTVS
# Chain of Bile acid receptor (Homo sapiens) (Q96RI1 whole entry, looked up): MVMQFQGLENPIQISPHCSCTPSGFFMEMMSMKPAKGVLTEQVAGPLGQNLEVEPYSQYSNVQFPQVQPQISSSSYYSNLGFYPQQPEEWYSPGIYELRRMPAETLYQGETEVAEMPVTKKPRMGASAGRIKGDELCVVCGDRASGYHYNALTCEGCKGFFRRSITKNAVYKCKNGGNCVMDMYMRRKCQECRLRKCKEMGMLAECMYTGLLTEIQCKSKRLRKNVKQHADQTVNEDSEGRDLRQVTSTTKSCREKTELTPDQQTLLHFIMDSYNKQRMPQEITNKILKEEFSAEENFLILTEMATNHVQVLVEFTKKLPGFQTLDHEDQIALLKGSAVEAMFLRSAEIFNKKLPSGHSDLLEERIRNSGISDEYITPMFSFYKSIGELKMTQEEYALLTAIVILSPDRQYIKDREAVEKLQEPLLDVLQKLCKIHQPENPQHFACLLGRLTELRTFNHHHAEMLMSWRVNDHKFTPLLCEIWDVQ
Compound,outcome [1],outcome [2],outcome [3],outcome [4],outcome [5],outcome [6],outcome [7],outcome [8],outcome [9],AC50 [9],AC50 [2],AC50 [7],AC50 [5],AC50 [8]
Cc1ccc(S(=O)(=O)Oc2ccc(N=Nc3ccc(-c4ccc(N=Nc5c(O)ccc6cc(S(=O)(=O)O)cc(S(=O)(=O)O)c56)c(C)c4)cc3C)cc2)cc1,inactive,inactive,inactive,inactive,inactive,inactive,inactive,inactive,inactive,–,–,–,–,–
CCOc1ccccc1O,inactive,inactive,inactive,inactive,inactive,inactive,inactive,inactive,inactive,–,–,–,–,–
CC(C)=CCCC(C)CCOC=O (centres undefined),inactive,inactive,inactive,inactive,inactive,inactive,inactive,inactive,inactive,–,–,–,–,–
CCCCCCCCCC(=O)OC,inactive,inactive,inactive,inactive,inactive,inactive,inactive,inactive,inactive,–,–,–,–,–
C[Si](C)(C)O[Si](C)(C)C,inactive,inactive,inactive,inactive,inactive,inactive,inactive,inactive,–,–,–,–,–,–
C=C(C)C(=O)OCCOC1CC2CC1C1C=CCC21 (centres undefined),inactive,inactive,inactive,inactive,inactive,inactive,inactive,inactive,inactive,–,–,–,–,–
c1ccc2[nH]cnc2c1,inactive,inactive,inactive,–,inactive,inactive,inactive,–,inactive,–,–,–,–,–
OCc1ccc(Cl)cc1Cl,inactive,inactive,inactive,–,inactive,inactive,inactive,inactive,inactive,–,–,–,–,–
CCCCCCCCCCCCCCCC(=O)OC/C=C(C)/C=C/C=C(C)/C=C/C1=C(C)CCCC1(C)C,inactive,inactive,inactive,inactive,inactive,inactive,–,inactive,inactive,–,–,–,–,–
C[N+](C)(C)CCCCCC[N+](C)(C)C,inactive,inactive,inactive,inactive,–,inactive,inactive,inactive,inactive,–,–,–,–,–
COS(=O)(=O)O,inactive,inactive,inactive,–,inactive,inactive,–,inactive,inactive,–,–,–,–,–
CCC(C)=O,inactive,inactive,inactive,inactive,–,inactive,inactive,inactive,–,–,–,–,–,–
CCCCC(CC)C(=O)OC(C)C (centres undefined),inactive,inactive,inactive,–,inactive,inactive,inactive,inactive,–,–,–,–,–,–
C=C(C)C(=O)OCCOCCOCCOCCOC(=O)C(=C)C,inactive,inactive,inactive,–,inactive,inactive,inactive,inactive,inactive,–,–,–,–,–
Cc1cc(=O)oc2cc(N(C)C)ccc12,inactive,inactive,inactive,inactive,–,inactive,inactive,inactive,–,100 µM (active),–,–,–,–
CC(C)CC(C)CC(O)CC(C)C (centres undefined),inactive,inactive,inactive,inactive,–,inactive,inactive,inactive,inactive,–,–,–,–,–

Compound,outcome [1],outcome [2],outcome [3],outcome [4],outcome [5],outcome [6],outcome [7],outcome [8],outcome [9],AC50 [9],AC50 [2],AC50 [7],AC50 [5],AC50 [8]
O=C1CCCC=CCCCCCCCCCC1,inactive,–,inactive,–,inactive,inactive,–,–,inactive,–,41.2 µM (active),63 µM (active),–,–
CC1CCC(C(C)C)C(O)C1 (centres undefined),inactive,inactive,inactive,inactive,inactive,inactive,–,inactive,inactive,–,–,–,–,–
CCCCOCC,inactive,inactive,inactive,inactive,inactive,inactive,–,inactive,inactive,–,–,–,–,–
CCC1(C)NC(=O)NC1=O (centres undefined),inactive,inactive,inactive,inactive,–,inactive,–,–,–,–,–,–,–,–
CCCCCCOC(=O)C(C)C,inactive,inactive,inactive,inactive,inactive,inactive,–,inactive,–,–,–,–,–,–
O=C(O)CCCCCCCCCCCC(=O)O,inactive,inactive,inactive,inactive,inactive,inactive,–,inactive,–,–,–,–,–,–
CC(=O)OCCCc1ccccc1,inactive,inactive,inactive,–,inactive,inactive,inactive,inactive,–,–,–,–,–,–
CCCCC(CC)COC(=O)c1ccc(O)cc1 (centres undefined),inactive,inactive,–,inactive,inactive,inactive,inactive,inactive,–,–,–,–,–,–
OCCc1ccccc1,inactive,inactive,inactive,inactive,inactive,inactive,–,inactive,–,–,–,–,–,–
C=Cc1ccc(C(C)(C)C)cc1,inactive,inactive,inactive,–,inactive,inactive,inactive,inactive,inactive,–,–,–,–,–
CCCCCCCCN1CCCC1=O,inactive,inactive,inactive,–,–,inactive,inactive,inactive,inactive,–,–,–,147 µM (active),–
CC(C)C(OC(=O)c1ccccc1)C(C)(C)COC(=O)c1ccccc1 (centres undefined),inactive,inactive,inactive,inactive,–,inactive,–,inactive,inactive,–,–,–,–,–
CCCCCC(C=O)=Cc1ccccc1,inactive,–,inactive,inactive,inactive,inactive,–,inactive,inactive,–,160 µM (active),–,–,–
Nc1ccc2cc(S(=O)(=O)O)cc(O)c2c1N=Nc1ccccc1C(F)(F)F,inactive,inactive,inactive,–,inactive,inactive,inactive,inactive,inactive,–,–,–,–,–
Oc1ccc2cc(SSc3ccc4cc(O)ccc4c3)ccc2c1,inactive,–,inactive,inactive,–,inactive,–,–,inactive,–,100 µM (active),78.1 µM (active),–,34.8 µM (active)

# Reference: PubChem BioAssay (EPA / NIEHS)
